Results taken from the supplement of paper PMC3334620.
Whole data set: some 33,000 sequences, median “E-score (-0.5 to 0.5)” near -0.015, cut for the highest 2% near 0.3. Only a selection was taken, and the highest values are over-represented in it overall.

Molecular target: T1, Abf1 (UniProt P14164)
T1 sequence: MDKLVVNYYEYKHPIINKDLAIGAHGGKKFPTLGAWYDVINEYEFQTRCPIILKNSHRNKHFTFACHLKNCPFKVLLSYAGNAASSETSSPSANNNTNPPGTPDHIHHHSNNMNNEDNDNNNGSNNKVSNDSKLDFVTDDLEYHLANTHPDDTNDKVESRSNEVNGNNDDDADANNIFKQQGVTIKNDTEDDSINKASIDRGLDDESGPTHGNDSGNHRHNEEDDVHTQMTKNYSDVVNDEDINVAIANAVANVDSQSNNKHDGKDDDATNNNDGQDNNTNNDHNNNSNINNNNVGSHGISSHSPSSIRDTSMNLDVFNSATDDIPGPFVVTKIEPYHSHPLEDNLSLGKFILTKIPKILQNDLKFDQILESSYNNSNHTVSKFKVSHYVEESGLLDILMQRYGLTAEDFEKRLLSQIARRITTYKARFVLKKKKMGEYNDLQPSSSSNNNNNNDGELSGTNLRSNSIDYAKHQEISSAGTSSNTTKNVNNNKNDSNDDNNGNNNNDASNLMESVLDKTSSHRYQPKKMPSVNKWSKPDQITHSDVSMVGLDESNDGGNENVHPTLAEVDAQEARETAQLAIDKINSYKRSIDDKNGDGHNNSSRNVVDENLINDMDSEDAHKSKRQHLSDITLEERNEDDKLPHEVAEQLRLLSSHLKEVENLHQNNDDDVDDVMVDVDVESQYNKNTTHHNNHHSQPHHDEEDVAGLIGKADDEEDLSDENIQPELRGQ
Experiment: PBM E-score (8-mer binding enrichment) (E-score (-0.5 to 0.5)); higher = stronger / more preferred TF binding
Settings: protein concentration: 200 nM; construct: GST-full length
Outline: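 GST-tagged yeast TFs (full-length or DNA-binding domain) were made by PURExpress in vitro transcription/translation and applied at about 100-200 nM to universal all-10-mer Agilent arrays. The arrays were made double-stranded by primer extension, on fresh or once-stripped slides. Bound protein was detected with fluorescent anti-GST, and scans were normalised with masliner. Each ungapped eight-base word, pooled with its reverse complement, received an E-score (modified Wilcoxon-Mann-Whitney statistic) from the Universal PBM Analysis Suite.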

Row | Sequence | PBM E-score
1 | ACGCTGAT | 0.0221
2 | GAGTGAAA | -0.117
3 | TCCGACCA | -0.143
4 | TCAGGACA | 0.156
5 | CTGGATGA | 0.0651
6 | GATCGCGC | 0.121
7 | GGTATAAC | 0.0343
8 | ATCACTTC | 0.376
9 | TGGCTTAA | 0.115
10 | AAGACAAT | 0.138
11 | GCTATGCA | -0.102
12 | ATCATCAT | 0.376
13 | CTGGTTGC | -0.0319
14 | TCACGTCA | 0.331
15 | AAACGATC | 0.286
16 | AGTGACAG | 0.292
17 | GCCTACCC | -0.25
18 | CACGATCG | 0.339
19 | CTCGTTGA | 0.0588
20 | ATCTATTC | 0.114
21 | ACGCACGC | -0.0387
22 | ACGAATGA | 0.304
23 | AGATCAAG | 0.112
24 | AAGATCAT | 0.289
25 | CCGTGCGC | 0.218

Row | Sequence | PBM E-score
26 | CTACAAAA | 0.139
27 | CCCTCTAA | -0.23
28 | CGCATCAC | 0.263
29 | GTGATCAC | 0.386
30 | ACGATGGG | -0.08
31 | AGACGACA | 0.264
32 | AGAATGAA | 0.144
33 | AGTGATCG | 0.239
34 | GCTTATCA | 0.0367
35 | CGTATACG | 0.195
36 | ATCTGTCA | 0.212
37 | CGTACGAG | 0.343
38 | AGTGGATA | 0.0619
39 | GATATCGC | 0.341
40 | CACTGTCA | 0.234
41 | CCTACGTA | -0.0223
42 | TAAGATGA | 0.182
43 | GCGTATCA | 0.109
44 | CACCCGCA | -0.205
45 | TGTGATAA | 0.297
46 | GGGAGGCA | -0.284
47 | ATCGTCTC | 0.25
48 | CATCACAC | 0.141
49 | AATTCTCG | 0.162
50 | CACGCAGC | 0.00826

Row | Sequence | PBM E-score
51 | CTGATTTA | 0.0199
52 | ATTCGTCC | 0.296
53 | AACAAATT | 0.201
54 | CCGTCGTA | 0.282
55 | GTGGTATA | -0.0621
56 | CAAGGAAA | -0.198
57 | ATCACGTC | 0.336
58 | CTCGTACC | 0.184
59 | CAGCTTAA | -0.00327
60 | CTCACTAA | 0.129
61 | ACGACTAT | 0.298
62 | ATGACCCC | -0.103
63 | AGACATCG | 0.111
64 | GCGAACTA | -0.0767
65 | TGTGCACA | 0.0303
66 | AACATCAC | 0.283
67 | GCACGAAA | 0.336
68 | ATCCCGTA | 0.215
69 | CCTCCAGC | -0.322
70 | ACGAAAAG | 0.218
71 | ACGATGAC | 0.264
72 | GAGTGAAC | -0.115
73 | CGTATATA | 0.357
74 | ACTGGTCT | -0.176
75 | GATCCTCA | 0.019

Row | Sequence | PBM E-score
76 | AAATACGC | 0.0308
77 | GACGACGC | 0.3
78 | CGTCTTTA | 0.301
79 | CTAATGCC | -0.208
80 | ACCCTCGA | -0.17
81 | ACTCCTGC | -0.173
82 | CGACGACC | 0.243
83 | ACACGAAA | 0.288
84 | CTATCACC | 0.226
85 | CTCGCGAC | 0.238
86 | GGTCATAC | -0.0499
87 | ACATACGA | 0.356
88 | GAAATGAA | 0.164
89 | AATCATCT | 0.184
90 | AACGTGAG | 0.0297
91 | ATAGTATG | 0.161
92 | ACCCGAGT | -0.152
93 | ATTTCGTG | 0.288
94 | GCTCACTA | 0.0163
95 | ATAATCAG | 0.0922
96 | ACGTACGG | 0.328
97 | ATTAGTGA | 0.365
98 | AAGTGAAA | -0.0619
99 | GGTGACAA | 0.423
100 | AGGTAGAC | -0.249

Row | Sequence | PBM E-score
101 | AATCCAGG | 0.0662
102 | ATATCAGC | 0.00929
103 | CTGATATA | 0.107
104 | CGTACAAG | 0.357
105 | AGTTCGTG | 0.326
106 | AATTTCGA | 0.00012
107 | CCCGGGCC | -0.304
108 | CGTGACCA | 0.0961
109 | GAACTTCC | -0.12
110 | ACGTACAA | 0.218
111 | CGATATCA | 0.363
112 | ATGAGCGC | 0.0585
113 | CGCCGTTC | 0.331
114 | GTTGATCA | 0.298
115 | CCTGATCA | 0.112
116 | TCGGACGA | 0.325
117 | AAATCACC | 0.336
118 | CTGTTTGC | 0.0145
119 | AGTGACGG | 0.1
120 | TACGCGCA | 0.0188
121 | ATTATACA | 0.0365
122 | AAGATGAG | 0.00927
123 | GTTGATAA | 0.199
124 | GGGACAAC | -0.0272
125 | GCCATAGC | -0.055

Row | Sequence | PBM E-score
126 | AATAAATG | 0.149
127 | ATCGTTCC | 0.068
128 | ACACAAAC | 0.0247
129 | CATATACC | -0.0104
130 | CTGTACGA | 0.383
131 | AGGCTCTA | -0.247
132 | CGTACGGC | 0.396
133 | AGCTTGAC | -0.245
134 | GTGACGAA | 0.315
135 | CTGACAAC | -0.0598
136 | AGTAACGG | 0.0792
137 | GAGATCAC | 0.347
138 | AACGATAA | 0.294
139 | TCGTACAA | 0.402
140 | GGCTGCGA | -0.0617
141 | CGATATCC | 0.17
142 | CCTTACAC | -0.0587
143 | GATCCAAA | 0.111
144 | ATGTTAAT | -0.0223
145 | TATATTAA | 0.167
146 | ACTTCGTA | 0.297
147 | AGTGGATC | -0.0658
148 | ACGGCGAC | 0.224
149 | AGTACAAA | 0.101
150 | GCGATATA | 0.368

Row | Sequence | PBM E-score
151 | CCGTGTCA | 0.268
152 | ACGAAAGG | 0.276
153 | GGTCATTA | 0.134
154 | GCGTCACA | 0.02
155 | GTACGGCA | 0.222
156 | AATCACTC | 0.224
157 | CAATCTAC | -0.0654
158 | GGTCGTAA | 0.104
159 | GCGAAGAA | 0.148
160 | ACTGATCT | 0.0694
161 | CAGTGACG | 0.239
162 | CCCATTTA | -0.0213
163 | CGAGCTTA | -0.0534
164 | AGAAACCT | -0.237
165 | TTCCGAAA | 0.104
166 | GAGAAGGA | -0.18
167 | AACCGTCC | -0.0986
168 | CATCACGC | 0.191
169 | ATGTGACA | 0.288
170 | TCATGAAA | 0.00026
171 | TATCGTGA | 0.286
172 | TATCACAA | 0.25
